Data reported in PubChem BioAssay AID1159580 (chemical genetic matrix, 2015).
Hit rate of the full screen: of about 5,500 compounds, about 2,000 (36%) were called active. Another 18% or so got no clear call; they are omitted. Rule as the data show it: active = normalized growth mostly below about 0.91 (no sharp cut-off); inconclusive = no clear call, values can overlap the other calls; inactive = mostly above about 0.92. Some of the results follow.

Experiment: chemical genetic growth profiling, strain panel (AID 1159580);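 also: tested at 20 µM; growth read once vehicle control cultures reached saturation at 30 °C; 1 = growth at the plate median or of vehicle wells; lower values mean less growth of the strain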
Details: S. cerevisiae deletion strains, growth OD

Measured: normalized growth

C[C@@H](N)CO
inactive: locus YAL021C, strain ccr4, hits give low values 0.998 | locus YAL026C, strain drs2, hits give low values 0.992 | locus YAL030W, strain snc1, hits give low values 0.985 | locus YBL061C, strain skt5, hits give low values 0.994 | locus YBR009C, strain hhf1, hits give low values 1.01 | locus YBR023C, strain chs3, hits give low values 0.987 | locus YBR171W, strain sec66, hits give low values 0.967 | locus YBR231C, strain swc5, hits give low values 0.991 | locus YBR279W, strain paf1, hits give low values 0.987 | locus YCL011C, strain gbp2, hits give low values 0.997 | locus YCL016C, strain dcc1, hits give low values 0.991 | locus YCL069W, strain vba3, hits give low values 0.988 | locus YCR088W, strain abp1, hits give low values 0.993 | locus YDL005C, strain med2, hits give low values 0.961 | locus YDL040C, strain nat1, hits give low values 0.976 | locus YDR001C, strain nth1, hits give low values 0.983 | locus YDR069C, strain doa4, hits give low values 0.967 | locus YDR137W, strain rgp1, hits give low values 0.979 | locus YDR159W, strain sac3, hits give low values 0.972 | locus YDR195W, strain ref2 0.954 | locus YDR297W, strain sur2, hits give low values 1 | locus YDR334W, strain swr1, hits give low values 0.989 | locus YDR335W, strain msn5, hits give low values 0.995 | locus YDR392W, strain spt3, hits give low values 0.979 | locus YEL003W, strain gim4, hits give low values 0.997 | locus YEL037C, strain rad23, hits give low values 1 | locus YEL061C, strain CIN8 (second series), hits give low values 1.01 | locus YER015W, strain faa2, hits give low values 0.989 | locus YER016W, strain bim1, hits give low values 0.996 | locus YER111C, strain swi4, hits give low values 0.973 | locus YER155C, strain BEM2 (second series), hits give low values 0.984 | locus YFR010W, strain ubp6, hits give low values 1 | locus YGL167C, strain pmr1, hits give low values 0.984 | locus YGL173C, strain kem1, hits give low values 1 | locus YGL227W, strain vid30, hits give low values 0.973 | locus YGL240W, strain doc1, hits give low values 1.01 | locus YGL253W, strain hxk2, hits give low values 0.989 | locus YHR013C, strain ard1, hits give low values 1 | locus YHR027C, strain rpn1, hits give low values 0.995 | locus YHR030C, strain SLT2, hits give low values 0.984 | locus YHR079C, strain IRE1, hits give low values 0.974 | locus YHR142W, strain chs7, hits give low values 0.98 | locus YJL092W, strain hpr5, hits give low values 0.996 | locus YJL095W, strain BCK1 (second series), hits give low values 0.996 | locus YJL095W, strain BCK1, hits give low values 0.975 | locus YJL115W, strain asf1, hits give low values 1 | locus YJL129C, strain trk1, hits give low values 0.989 | locus YJL154C, strain vps35, hits give low values 0.996 | locus YJL164C, strain tpk1, hits give low values 1.01 | locus YJL166W, strain qcr8, hits give low values 1 | locus YJL187C, strain SWE1, hits give low values 0.988 | locus YJR066W, strain TOR1, hits give low values 0.914 | locus YKL160W, strain elf1, hits give low values 0.968 | locus YKR026C, strain gcn3, hits give low values 0.995 | locus YKR091W, strain srl3, hits give low values 0.977 | locus YLL001W, strain dnm1, hits give low values 0.986 | locus YLL026W, hits give low values 0.994 | locus YLL041C, strain sdh2, hits give low values 0.997 | locus YLR027C, strain aat2, hits give low values 0.999 | locus YLR113W, strain HOG1, hits give low values 1.02 | locus YLR221C, strain rsa3, hits give low values 1.01 | locus YLR258W, strain gsy2, hits give low values 0.995 | locus YLR262C, strain YPT6 (second series), hits give low values 0.973 | locus YLR320W, strain mms22, hits give low values 1.01 | locus YLR342W, strain FKS1, hits give low values 0.987 | locus YLR357W, strain rsc2, hits give low values 0.954 | locus YLR370C, strain arc18, hits give low values 0.996 | locus YLR384C, strain iki3, hits give low values 1.01 | locus YML120C, strain ndi1, hits give low values 0.983 | locus YMR058W, strain fet3, hits give low values 1.02 | locus YMR125W, strain sto1, hits give low values 0.947 | locus YMR129W, hits give low values 0.994 | locus YMR205C, strain PFK2, hits give low values 1.01 | locus YMR231W, strain pep5, hits give low values 0.984 | locus YNL071W, strain lat1, hits give low values 1.01 | locus YNL183C, strain NPR1, hits give low values 0.901 | locus YNL209W, strain ssb2, hits give low values 0.974 | locus YNL248C, strain rpa49, hits give low values 0.942 | locus YNL322C, strain KRE1 (second series), hits give low values 0.973 | locus YNR049C, strain mso1, hits give low values 0.981 | locus YOR001W, strain rrp6, hits give low values 1.01 | locus YOR070C, strain gyp1, hits give low values 0.986 | locus YOR080W, strain dia2, hits give low values 0.969 | locus YOR083W, strain WHI5, hits give low values 0.94 | locus YOR106W, strain vam3, hits give low values 0.964 | locus YOR231W, strain MKK1, hits give low values 0.974 | locus YOR265W, strain rbl2, hits give low values 0.992 | locus YOR270C, strain vph1, hits give low values 0.976 | locus YOR290C, strain snf2, hits give low values 0.984 | locus YPL051W, strain arl3, hits give low values 0.99 | locus YPL078C, strain atp4, hits give low values 0.976 | locus YPL106C, strain sse1, hits give low values 0.973 | locus YPL240C, strain hsp82, hits give low values 0.995 | locus YPL256C, strain CLN2, hits give low values 0.988
